The campaign covered roughly 310,000 compounds. About 14,000 (4.5%) showed an effect of 50% or more. Effects have a minus sign here. For the sample, strong results were picked, then their nearest neighbours and some compounds at random.
molecular target: human ether-à-go-go-related gene (hERG) potassium channel (human, UniProt Q12809); assay: primary screen, population patch clamp on CHO cells stably expressing hERG; higher = less effect of the substance
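Note: peak tail current of the secondary pulse compared with the same well before compound.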

human ether-à-go-go-related gene (hERG) potassium channel, sequence (Q12809 whole entry, looked up): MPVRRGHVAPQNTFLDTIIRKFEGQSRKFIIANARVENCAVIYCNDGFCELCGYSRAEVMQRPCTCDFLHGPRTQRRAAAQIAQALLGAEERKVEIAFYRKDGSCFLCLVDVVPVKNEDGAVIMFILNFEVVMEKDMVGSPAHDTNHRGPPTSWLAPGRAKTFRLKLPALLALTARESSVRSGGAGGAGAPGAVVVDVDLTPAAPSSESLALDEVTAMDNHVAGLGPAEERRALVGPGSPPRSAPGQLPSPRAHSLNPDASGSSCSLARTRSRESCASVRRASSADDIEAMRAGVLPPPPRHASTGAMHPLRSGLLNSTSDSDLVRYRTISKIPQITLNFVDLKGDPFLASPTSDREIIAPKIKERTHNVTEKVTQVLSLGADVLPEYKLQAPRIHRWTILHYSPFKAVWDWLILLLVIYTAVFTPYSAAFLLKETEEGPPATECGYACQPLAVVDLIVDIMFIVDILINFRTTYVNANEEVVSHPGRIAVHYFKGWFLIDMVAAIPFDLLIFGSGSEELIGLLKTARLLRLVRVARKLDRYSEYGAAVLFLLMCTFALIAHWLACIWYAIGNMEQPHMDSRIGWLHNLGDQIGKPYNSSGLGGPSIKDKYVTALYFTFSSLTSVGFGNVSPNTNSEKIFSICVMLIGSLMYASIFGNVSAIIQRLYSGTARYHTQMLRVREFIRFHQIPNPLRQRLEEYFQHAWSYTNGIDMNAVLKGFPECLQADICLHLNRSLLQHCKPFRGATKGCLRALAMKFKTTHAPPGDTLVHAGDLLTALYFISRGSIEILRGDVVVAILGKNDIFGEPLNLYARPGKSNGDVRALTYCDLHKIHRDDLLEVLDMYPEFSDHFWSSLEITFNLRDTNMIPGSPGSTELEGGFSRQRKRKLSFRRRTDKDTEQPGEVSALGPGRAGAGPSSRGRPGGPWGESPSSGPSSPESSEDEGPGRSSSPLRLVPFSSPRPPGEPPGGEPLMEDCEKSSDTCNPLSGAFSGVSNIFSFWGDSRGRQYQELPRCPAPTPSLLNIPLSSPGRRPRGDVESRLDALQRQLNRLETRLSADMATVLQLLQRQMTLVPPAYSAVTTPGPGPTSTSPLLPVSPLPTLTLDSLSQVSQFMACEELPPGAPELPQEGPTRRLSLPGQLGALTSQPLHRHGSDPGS

Row | Compound | hERG current change (%, negative = inhibition) at 10uM
1 | Cc1cc(N/N=C/c2ccc(O)cc2O)c2ccccc2n1 | 4.97%
2 | CC1CN(C(=O)N2CCCCC2)CCN1C(=O)N1CCCCC1 (stereo not drawn) | 16.9%
3 | O=C(c1ccco1)N1CCN(c2ncccn2)CC1 | -18.2%
4 | OCCNC(=S)Nc1ccc2c(c1)OCCO2 | 9.32%
5 | CC(NC(=O)CCNC(=O)c1ccc(Br)cc1)c1ccc(-n2ccnc2)cc1 (stereo not drawn) | -66.5%
6 | COc1ccccc1NS(=O)(=O)c1ccc(-c2cc(C)no2)s1 | -69.5%
7 | CCCCCCn1c(SCCC)nc2c1c(=O)[nH]c(=O)n2C | -9.85%
8 | COCCOC(=O)C1=C(C)NC2=C(C(=O)CCC2)C1c1ccc2c(c1)OCO2 (stereo not drawn) | -49.6%
9 | Cc1ccc(C2NC(=O)c3c(sc(C)c3C)N2)c(O)c1 (stereo not drawn) | -3.45%
10 | CC(C)C(NC(=O)c1ccco1)C(=O)NCC(c1ccco1)N(C)C (stereo not drawn) | 12.5%
11 | COc1ccc(OCC(O)CNC(=O)/C=C/c2cccc([N+](=O)[O-])c2)cc1 (stereo not drawn) | 17.6%
12 | C(#CCN1CCCC1)CC(c1ccccc1)c1ccccc1.Cl | -50.5%
13 | CSc1ccc(CN2CCC(Cc3ccccc3)CC2)cc1 | -65.4%
14 | Cc1oc(-c2ccc(Cl)cc2)nc1CS(=O)CC(=O)NCc1ccco1 (stereo not drawn) | -35.6%
15 | CCC(=O)Nc1ccc2c(c1)nc(CCN1CCC(C)CC1)n2C | 1.48%
16 | Cc1cc(C)nc(SC2c3cccc4cccc(c34)C2NS(=O)(=O)c2ccccc2)n1 (stereo not drawn) | -4.8%
17 | CC#CCCc1nc2ccccc2c(=O)n1N | 15.9%
18 | O=C(Nc1c[nH]c(=O)[nH]c1=O)c1ccc([N+](=O)[O-])cc1 | 10%
19 | O=C(O)c1ccc(NC(CSCc2ccc(F)cc2)C(=O)O)c([N+](=O)[O-])c1 (stereo not drawn) | 2.41%
20 | Cn1cc(CN2CCC(Oc3ccc(C(=O)N4CCCCC4)cc3)CC2)cn1 | 8.81%
21 | COc1ccc(OC)c(CN2CCCC(CO)C2)c1 (stereo not drawn) | 0.935%
22 | O=C(NCCCO)C(=O)NCC1OCCCN1S(=O)(=O)c1cccs1 (stereo not drawn) | -10.6%
23 | O=C(OCC(=O)N1CCOCC1)c1ccccc1Cc1ccccc1 | -35.2%
24 | COc1cc(NC(=O)CS(=O)(=O)c2ccccc2)cc(OC)c1OC | 11.3%

Row | Compound | hERG current change (%, negative = inhibition) at 10uM
25 | COc1ccc(/C(C)=N/NC(=O)C2C3CCCCC32)c(OC)c1 (stereo not drawn) | -0.79%
26 | COc1ccc(OC)c(C2C(C(=O)c3cc4ccccc4o3)=C(O)C(=O)N2c2cc(C)on2)c1 (stereo not drawn) | 2.7%
27 | S=c1[nH]cc(-c2ccccc2)n1-c1ccccc1Cl | 9.61%
28 | Cl.N=c1n(CCN2CCCCC2)c2ccccc2n1CC(O)c1ccc(Cl)c(Cl)c1 (stereo not drawn) | -105%
29 | CCN(CC)CCn1c(=N)n(CC(O)COc2ccccc2)c2ccccc21.Cl (stereo not drawn) | -52.1%
30 | CCC1CCCCN1C(=O)CSc1nnc(-c2ccco2)o1 (stereo not drawn) | 4.11%
31 | NC(=S)NNC(=O)/C(=C/c1ccc(Br)cc1)NC(=O)c1ccccc1 | 40%
32 | Cc1cc(C)n2nc(SC(C)C(=O)N3CCC4(CC3)OCCO4)nc2n1 (stereo not drawn) | -0.197%
33 | Cc1cnc(C(=O)NCCc2ccc(Cl)cc2)cn1 | -15.8%
34 | CC(=O)Nc1ccc(NC(=O)c2cc(=O)c3ccc(C)cc3o2)cc1 | 17.4%
35 | COc1ccc(-c2cc(C(=O)NCc3cccs3)no2)cc1 | 7.1%
36 | O=C(NCCc1ccccc1)C1CCN(S(=O)(=O)c2cccs2)CC1 | -2.14%
37 | COc1ccc2c(c1)c(C(=O)N/N=C/c1ccc(Br)cc1)c(C)n2C | -64.1%
38 | COc1ccc(CN2CCC(Oc3ccc(C(=O)N4CCCC4)cc3)CC2)c(F)c1 | -51.4%
39 | O=C(CCCC(=O)N(CC(=O)NC1CCCC1)Cc1ccc2c(c1)OCO2)Nc1ccccn1 | -26.5%
40 | O=C(Cc1cccs1)NCCN1CCOCC1 | 3.99%
41 | CCOC(=O)c1c(C)[nH]c(C(=O)N/N=C/c2ccc(OC)c(OC)c2)c1C | 12.7%
42 | CC1CN(C(=O)c2ccc(NS(=O)(=O)c3ccc(F)cc3)cc2)CC(C)O1 (stereo not drawn) | 3.67%
43 | COc1ccccc1C(=O)NC(C)c1ccccc1 (stereo not drawn) | 18.6%
44 | Cc1ccc(C2c3[nH]c4ccccc4c3C[C@H]3C(=O)N(c4ccccc4C(=O)NCCCN4CCOCC4)C(=O)N23)cc1 (stereo partly drawn) | -54.6%
45 | CSc1ccccc1NC(=O)COc1ccccc1C | 6.39%
46 | COc1ccc(S(=O)(=O)NC(C)C(=O)O)cc1 (stereo not drawn) | 1.62%
47 | CCCCCC(=O)Nc1cc(N(C)C)nc2ccccc12 | -74.9%
48 | O=S(=O)(Nc1ccc(-c2ccc3nncn3n2)cc1)c1cccc(F)c1 | 18.1%

Source: article PMC4336329 (PLoS ONE, 2015)
